Source: the supplement of paper PMC3842684

Assays:
[1] = system: P. falciparum NF54-pfs16-GFP early (I-III) stage gametocytes; assay: relative % inhibition of viable gametocyte number; higher = more gametocytocidal; settings: stage: early (I-III) gametocyte, incubation 72 h
Outline: (§1)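 Viable gametocytes were counted by confocal imaging as elongated GFP objects carrying MitoTracker Red signal above a cut-off, after 72 h of compound exposure (5 or 0.5 µM) at 37°C in 5% CO2 and 5% O2 and overnight staining. The NF54 pfs16-GFP gametocytes had been magnet-isolated at early (I/IIa, day 2) or late (day 8) stage and plated at 10% parasitaemia, 0.1% haematocrit in 384-well poly-D-lysine imaging plates. Relative inhibition was normalised to vehicle and positive-control wells within each plate.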

[2] = system: P. falciparum NF54-pfs16-GFP late (IV-V) stage gametocytes; assay: as above; settings: stage: late (IV-V) gametocyte, incubation 72 h
Outline: as §1

## CCOc1ccc(-n2cc(-c3ccccc3)c3c(SCc4cc(C)ccc4C)ncnc32)cc1
[1]; 0.5 µM
  relative % inhibition: -4.24%
[1]; 5 µM
  relative % inhibition: -7.96%
[2]; 0.5 µM
  relative % inhibition: 11.3%
[2]; 5 µM
  relative % inhibition: 19.7%

## CCCc1c(C)nc2ccccc2c1O
[1]; 0.5 µM
  relative % inhibition: -8.06%
[1]; 5 µM
  relative % inhibition: 15.7%
[2]; 0.5 µM
  relative % inhibition: 56.5%
[2]; 5 µM
  relative % inhibition: 72.3%

## CN1c2ccccc2N(C)C1c1ccc2c(c1)OCO2
[1]; 0.5 µM
  relative % inhibition: 0.225%
[1]; 5 µM
  relative % inhibition: -13.6%
[2]; 0.5 µM
  relative % inhibition: 28.6%
[2]; 5 µM
  relative % inhibition: -1.98%

## CCCCCC(=O)N1c2ccccc2N=C2CC(c3ccc(OC)c(OC)c3)CC(O)=C2C1c1ccc(C(F)(F)F)cc1 (centres undefined)
[1]; 0.5 µM
  relative % inhibition: 50.6%
[1]; 5 µM
  relative % inhibition: 76.3%
[2]; 0.5 µM
  relative % inhibition: 32.8%
[2]; 5 µM
  relative % inhibition: 60.6%

## CCCCCCc1cc2cc(-c3nc4ccccc4[nH]3)c(=Nc3ccccc3C)oc2cc1O
[1]; 0.5 µM
  relative % inhibition: 60.1%
[1]; 5 µM
  relative % inhibition: 100%
[2]; 0.5 µM
  relative % inhibition: 35%
[2]; 5 µM
  relative % inhibition: 52.7%

## FC(F)(F)c1ccc(Nc2nnnc3ccccc23)cc1
[1]; 0.5 µM
  relative % inhibition: 7.13%
[1]; 5 µM
  relative % inhibition: 2.85%
[2]; 0.5 µM
  relative % inhibition: 25%
[2]; 5 µM
  relative % inhibition: 7.26%

## OC(CNCc1ccccc1)Cn1c2ccccc2c2ccccc21 (centres undefined)
[1]; 0.5 µM
  relative % inhibition: 0.736%
[1]; 5 µM
  relative % inhibition: 89.9%
[2]; 0.5 µM
  relative % inhibition: 21.5%
[2]; 5 µM
  relative % inhibition: 84.7%

## CCOC(=O)c1cnc2ccc(CC)cc2c1O
[1]; 0.5 µM
  relative % inhibition: -8.43%
[1]; 5 µM
  relative % inhibition: 42.6%
[2]; 0.5 µM
  relative % inhibition: 73.6%
[2]; 5 µM
  relative % inhibition: 79.8%

## CCOC(=O)c1cnc2ccc(OC)cc2c1NCc1ccccc1
[1]; 0.5 µM
  relative % inhibition: 26.4%
[1]; 5 µM
  relative % inhibition: 17.1%
[2]; 0.5 µM
  relative % inhibition: 10.1%
[2]; 5 µM
  relative % inhibition: 2.07%

## CC(C)(C)c1ccc(C(=O)Nc2nc3ccccc3s2)cc1
[1]; 0.5 µM
  relative % inhibition: 0.793%
[1]; 5 µM
  relative % inhibition: 31%
[2]; 0.5 µM
  relative % inhibition: 6.03%
[2]; 5 µM
  relative % inhibition: 2.42%

## O=C(Nc1ccc(Cl)cc1C(=O)Nc1ccncc1)c1ccc(Cl)cc1Cl
[1]; 0.5 µM
  relative % inhibition: 20.3%
[1]; 5 µM
  relative % inhibition: 31.8%
[2]; 0.5 µM
  relative % inhibition: -5.7%
[2]; 5 µM
  relative % inhibition: -20.8%

## O=C(Nc1nc(-c2ccccn2)cs1)c1ccccc1Br
[1]; 0.5 µM
  relative % inhibition: 10.8%
[1]; 5 µM
  relative % inhibition: 93.2%
[2]; 0.5 µM
  relative % inhibition: -7.93%
[2]; 5 µM
  relative % inhibition: 68.6%

## Cc1ccc(-c2nc3ccccc3o2)cc1NCc1cc(Cc2ccccc2)ccc1O
[1]; 0.5 µM
  relative % inhibition: 9.8%
[1]; 5 µM
  relative % inhibition: 95.1%
[2]; 0.5 µM
  relative % inhibition: 13.4%
[2]; 5 µM
  relative % inhibition: 48.6%

## OC(Cn1nnc2ccccc21)Cn1c2ccc(Br)cc2c2cc(Br)ccc21 (centres undefined)
[1]; 0.5 µM
  relative % inhibition: 5.28%
[1]; 5 µM
  relative % inhibition: 83.6%
[2]; 0.5 µM
  relative % inhibition: 18.2%
[2]; 5 µM
  relative % inhibition: 43.4%

## Cc1[nH]c(-c2ccc(F)cc2)cc1C(=O)NC1CCN(Cc2ccccc2)CC1
[1]; 0.5 µM
  relative % inhibition: 14.7%
[1]; 5 µM
  relative % inhibition: 75.3%
[2]; 0.5 µM
  relative % inhibition: 6.29%
[2]; 5 µM
  relative % inhibition: 15.4%

## COc1cc(-c2nc(-c3ccc(Sc4ccccc4)cc3)c(-c3ccccc3)[nH]2)cc(OC)c1O
[1]; 0.5 µM
  relative % inhibition: 27%
[1]; 5 µM
  relative % inhibition: 86.1%
[2]; 0.5 µM
  relative % inhibition: 3.44%
[2]; 5 µM
  relative % inhibition: -21%

## COc1ccc(N2CCN(C(CNC(=O)C3CCCCC3)c3ccc4c(c3)OCO4)CC2)cc1 (centres undefined)
[1]; 0.5 µM
  relative % inhibition: 22.8%
[1]; 5 µM
  relative % inhibition: 8.98%
[2]; 0.5 µM
  relative % inhibition: 35.1%
[2]; 5 µM
  relative % inhibition: 50.7%

## Cc1cc(Nc2ccc(C)c(Cl)c2)n2nc(C(F)(F)F)nc2n1
[1]; 0.5 µM
  relative % inhibition: -5.05%
[1]; 5 µM
  relative % inhibition: -8.28%
[2]; 0.5 µM
  relative % inhibition: 13.1%
[2]; 5 µM
  relative % inhibition: -2.09%

## COc1ccc(C(C)=O)cc1N1C(=O)C2C(C1=O)C1(c3ccccc3)C(=O)C2(c2ccccc2)C(c2ccc(C)cc2)=C1c1ccc(C)cc1 (centres undefined)
[1]; 0.5 µM
  relative % inhibition: 52.9%
[1]; 5 µM
  relative % inhibition: 93.5%
[2]; 0.5 µM
  relative % inhibition: 78.9%
[2]; 5 µM
  relative % inhibition: 73.1%

## O=C1C2=C(Nc3ccccc3SC2c2ccccc2)c2ccccc21 (centres undefined)
[1]; 0.5 µM
  relative % inhibition: -7.59%
[1]; 5 µM
  relative % inhibition: -12.7%
[2]; 0.5 µM
  relative % inhibition: 61.6%
[2]; 5 µM
  relative % inhibition: 55.8%

## Cc1sc2ncnc(Sc3nc4ccccc4[nH]3)c2c1C
[1]; 0.5 µM
  relative % inhibition: 89.7%
[1]; 5 µM
  relative % inhibition: 91.1%
[2]; 0.5 µM
  relative % inhibition: 30.6%
[2]; 5 µM
  relative % inhibition: 94.5%

## COc1ccc(OC)c(C2C3=C(CC(C)(C)CC3=O)N(c3ccc(Cl)c(Cl)c3)C3=C2C(=O)CC(C)(C)C3)c1
[1]; 0.5 µM
  relative % inhibition: 13.6%
[1]; 5 µM
  relative % inhibition: 67.1%
[2]; 0.5 µM
  relative % inhibition: 13.8%
[2]; 5 µM
  relative % inhibition: 79.2%

## O=C(CCc1ccccc1)c1ccccc1OCC(O)CN1CCCCC1 (centres undefined)
[1]; 0.5 µM
  relative % inhibition: 12.7%
[1]; 5 µM
  relative % inhibition: 96.8%
[2]; 0.5 µM
  relative % inhibition: 15%
[2]; 5 µM
  relative % inhibition: 48.2%

## COc1ccc(C=C2SC(=N)N(c3ccccc3OC)C2=O)cc1
[1]; 0.5 µM
  relative % inhibition: 11%
[1]; 5 µM
  relative % inhibition: 63.6%
[2]; 0.5 µM
  relative % inhibition: 0%
[2]; 5 µM
  relative % inhibition: 67.5%

## O=C(Nc1ccc(C23CC4CC(CC(c5ccccc5)(C4)C2)C3)cc1)c1cccs1
[1]; 0.5 µM
  relative % inhibition: -8.5%
[1]; 5 µM
  relative % inhibition: 12.3%
[2]; 0.5 µM
  relative % inhibition: 12.9%
[2]; 5 µM
  relative % inhibition: 31.6%

## Cc1c(C)n(Cc2ccc(F)cc2)c2ccc(C(=O)NCc3ccco3)cc12
[1]; 0.5 µM
  relative % inhibition: 19.2%
[1]; 5 µM
  relative % inhibition: -8.91%
[2]; 0.5 µM
  relative % inhibition: 16.9%
[2]; 5 µM
  relative % inhibition: 21.7%

## CCOC(=O)c1cn(CC)c2cc(N(C)CCc3ccc(OC)c(OC)c3)c(F)cc2c1=O
[1]; 0.5 µM
  relative % inhibition: 38.6%
[1]; 5 µM
  relative % inhibition: 51.6%
[2]; 0.5 µM
  relative % inhibition: 72.3%
[2]; 5 µM
  relative % inhibition: 97.7%

## Cn1c(C(=O)c2cccc3ccccc23)nc2ccccc21
[1]; 0.5 µM
  relative % inhibition: 3.04%
[1]; 5 µM
  relative % inhibition: 19.9%
[2]; 0.5 µM
  relative % inhibition: 9.04%
[2]; 5 µM
  relative % inhibition: 5.95%

## Cc1ccc(Nc2nc(N)c3ccccc3n2)cc1Cl
[1]; 0.5 µM
  relative % inhibition: -26.6%
[1]; 5 µM
  relative % inhibition: 24.5%
[2]; 0.5 µM
  relative % inhibition: 22.5%
[2]; 5 µM
  relative % inhibition: 38.4%

## CCn1c(CN2CCN(Cc3ccccc3)CC2)nc2cc(NC(=O)c3cccs3)ccc21
[1]; 0.5 µM
  relative % inhibition: -11.6%
[1]; 5 µM
  relative % inhibition: 9.85%
[2]; 0.5 µM
  relative % inhibition: 28.5%
[2]; 5 µM
  relative % inhibition: 50.7%

## CCOC(=O)C1=C(C)N=c2sc(=Cc3cc(Cl)ccc3O)c(=O)n2C1c1ccc(OC)cc1 (centres undefined)
[1]; 0.5 µM
  relative % inhibition: 105%
[1]; 5 µM
  relative % inhibition: 108%
[2]; 0.5 µM
  relative % inhibition: 94.5%
[2]; 5 µM
  relative % inhibition: 103%

## COc1ccc(NC(=O)C2c3ccccc3C(=O)N(CC(C)C)C2c2cccs2)cc1 (centres undefined)
[1]; 0.5 µM
  relative % inhibition: 52.4%
[1]; 5 µM
  relative % inhibition: 102%
[2]; 0.5 µM
  relative % inhibition: 25.7%
[2]; 5 µM
  relative % inhibition: 52.6%

## COc1cccc(NC(=O)Cn2c(C)c(C#N)c3ccccc32)c1
[1]; 0.5 µM
  relative % inhibition: 17%
[1]; 5 µM
  relative % inhibition: 45.2%
[2]; 0.5 µM
  relative % inhibition: -4.97%
[2]; 5 µM
  relative % inhibition: 29.8%

## COc1ccccc1CNC(=O)C1c2ccccc2C(=O)N(CC(C)C)C1c1cccs1 (centres undefined)
[1]; 0.5 µM
  relative % inhibition: -0.661%
[1]; 5 µM
  relative % inhibition: 31.9%
[2]; 0.5 µM
  relative % inhibition: -10.4%
[2]; 5 µM
  relative % inhibition: -4.52%

## COCCn1c(C)nc2ccccc2c1=O
[1]; 0.5 µM
  relative % inhibition: 9.29%
[1]; 5 µM
  relative % inhibition: 10.1%
[2]; 0.5 µM
  relative % inhibition: 43.2%
[2]; 5 µM
  relative % inhibition: 16.8%

## CCOC(=O)c1cnc2ccc(Cl)cc2c1NCCCN(C)C
[1]; 0.5 µM
  relative % inhibition: 3.83%
[1]; 5 µM
  relative % inhibition: 74.3%
[2]; 0.5 µM
  relative % inhibition: -21.7%
[2]; 5 µM
  relative % inhibition: -1.78%
